1 molecule from PubChem BioAssay AID489017 (The Scripps Research Institute Molecular Screening Center, 2010) can be followed below.

The experiment deals with Potassium Channel [KATP]. The experiment can be described thus: receptor, enzyme and CYP inhibition profiling – biochemical, Ricerca HitProfilingScreen, CYP450, selectivity assay for S1P4 antagonist project, profiling panel (AID 489017). As to conditions: Ricerca receptor/enzyme binding panel plus CYP450, at 10 µM, active compounds read high.

A number with no mark means an inactive call. The rule behind the calls is not given here.

`CCc1cccc(CC)c1NC(=O)c1ccc(-c2cc(Cl)ccc2Cl)o1`: the inhibition (usually the percentage by which the read-out fell short of the control) was 14%.
